This passage reports Inhibition results from ChEMBL document CHEMBL4513145, “CO-ADD screening of Biotechnology Research Centre (C.R.B.t) (Algeria) compounds”.

Where “and” joins values, the source holds several entries; their conditions need not be identical. Equal entries are not always repeated. Entries with a potency or affinity are not part of this list.

The subject of the first assay is Staphylococcus aureus. The settings on record: Concentration 32 ug.mL-1; ASSAY_TEST Inhibition of Bacterial Growth; detection method Absorption (OD600); MEDIA CAMHB; plate type 384well; NBS; CORNING #3640; time 18 hr.
With `CCCCCCCC1CN(S(=O)(=O)c2ccc(C)cc2)N(C(=O)OC(C)(C)C)C1O` (stereo not given), the Inhibition is reported as 6.71%.

With `CC1CN(S(=O)(=O)c2ccc([N+](=O)[O-])cc2)N(C(=O)OC(C)(C)C)C1O` (stereo not given), the Inhibition is 60.53%.

In the case of `CC1CN(C(=O)OCc2ccccc2)OC1O` (stereo not given), the Inhibition is given as 2.79%. Take `CCCCCCCC1CN(S(=O)(=O)c2ccc(C)cc2)N(S(=O)(=O)c2ccc(C)cc2)C1O` (stereo not given): the Inhibition is 7.71%.

Consider `CCCCCCCC1CN(S(=O)(=O)c2ccc(C)cc2)N(C(=O)OC(C)(C)C)C1=O` (stereo not given), for which the Inhibition is listed as 0.71%. On to `O=C(OCc1ccccc1)N1OC(O)C2CCCCC21` (stereo not given), for which the Inhibition is listed as 6.89%. As to `CC1C(O)N(C(=O)OC(C)(C)C)N(S(=O)(=O)c2ccc([N+](=O)[O-])cc2)C1C` (stereo not given), the Inhibition is 14.48%.

On to `O=C(OCc1ccccc1)N1CC(Cc2ccccc2)C(O)O1` (stereo not given), for which the Inhibition is recorded as 13.58%. Still for that read-out and setting: under `CC(C)(C)OC(=O)N1C(O)C2CCCC2N1S(=O)(=O)c1ccc([N+](=O)[O-])cc1` (stereo not given) stands -6.71%.

The assay is the same for the next values; noted with them: Concentration 32 ug.mL-1; ASSAY_TEST Inhibition of Bacterial Growth; detection method Absorption (OD600); MEDIA CAMHB; plate type 384well; NBS; CORNING #3640; time 18 hr, 32 ug/mL.
As for `Cc1ccc(S(=O)(=O)N2CC(Cc3ccccc3)C(=O)N2S(=O)(=O)c2ccc(C)cc2)cc1` (stereo not given), the Inhibition was -1.12% and 2.54%. On the same count and under the same terms, under `O=C1ON(C(=O)OCc2ccccc2)CC1Cc1ccccc1` (stereo not given) stands 5.51% and 8.05%; under `CC(C)(C)OC(=O)N1C(O)C(Cc2ccccc2)CN1S(=O)(=O)c1ccc([N+](=O)[O-])cc1` (stereo not given), 11.9% and 5.44% and 15.35%. For `CC(C)(C)OC(=O)N1C(=O)C(Cc2ccccc2)CN1S(=O)(=O)c1ccc([N+](=O)[O-])cc1` (stereo not given), the Inhibition was 9.07% and 7.14% and -8.81%. Consider `Cc1ccc(S(=O)(=O)N2CC(C)C(=O)N2S(=O)(=O)c2ccc(C)cc2)cc1` (stereo not given), for which the Inhibition was 12.43% and 4.65%. For the molecule `CC1CN(S(=O)(=O)c2ccc([N+](=O)[O-])cc2)N(C(=O)OC(C)(C)C)C1=O` (stereo not given), the Inhibition was 12.53% and 22.23% and 12.31%.

As for `CC1CN(C(=O)OCc2ccccc2)OC1=O` (stereo not given), the Inhibition was 5.54% and 4.49% and 4.77%.

The next assay has as its system Escherichia coli. The following applies: Concentration 32 ug.mL-1; ASSAY_TEST Inhibition of Bacterial Growth; detection method Absorption (OD600); MEDIA CAMHB; plate type 384well; NBS; CORNING #3640; time 18 hr.
As for `CCCCCCCC1CN(S(=O)(=O)c2ccc(C)cc2)N(C(=O)OC(C)(C)C)C1O` (stereo not given), the Inhibition is reported as -7.16%.

As for `CC1CN(S(=O)(=O)c2ccc([N+](=O)[O-])cc2)N(C(=O)OC(C)(C)C)C1O` (stereo not given), the Inhibition is recorded as -0.56%. With `CC1CN(C(=O)OCc2ccccc2)OC1O` (stereo not given), the Inhibition is -4.78%. Still for that read-out and setting: under `CCCCCCCC1CN(S(=O)(=O)c2ccc(C)cc2)N(S(=O)(=O)c2ccc(C)cc2)C1O` (stereo not given) stands -1.55%; under `CCCCCCCC1CN(S(=O)(=O)c2ccc(C)cc2)N(C(=O)OC(C)(C)C)C1=O` (stereo not given), -11.74%; under `O=C(OCc1ccccc1)N1OC(O)C2CCCCC21` (stereo not given), -5.21%.

Regarding `CC1C(O)N(C(=O)OC(C)(C)C)N(S(=O)(=O)c2ccc([N+](=O)[O-])cc2)C1C` (stereo not given), the Inhibition is recorded as -1.81%. Take `O=C(OCc1ccccc1)N1CC(Cc2ccccc2)C(O)O1` (stereo not given): the Inhibition is on record as -3.12%. In the case of `CC(C)(C)OC(=O)N1C(O)C2CCCC2N1S(=O)(=O)c1ccc([N+](=O)[O-])cc1` (stereo not given), the Inhibition was -4.07%.
